# About 83,000 compounds went through this panel and 20% of them were active in at least one assay; those are over-represented in the sample as a whole.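 Growth was measured after 48 h exposure to one concentration of compound in 96-well plates. Values under 10 count as active.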 A number with no mark means an inactive call. The source made the active and inactive calls.
# Key:
# Assay in all cases: NCI-60 one-dose screen, 48 h (100 = growth as untreated, 0 = no growth, -100 = all killed)
# Details in all cases: 10 µM unless noted
# HCT-15 colon = tested on: HCT-15 colon
# HT29 colon = tested on: HT29 colon
# SNB-75 CNS = tested on: SNB-75 CNS
# SNB-19 CNS = tested on: SNB-19 CNS
# U251 CNS = tested on: U251 CNS
# PC-3 prostate = tested on: PC-3 prostate
# SK-MEL-5 melanoma = tested on: SK-MEL-5 melanoma
# UACC-62 melanoma = tested on: UACC-62 melanoma
# LOX IMVI melanoma = tested on: LOX IMVI melanoma
# SK-MEL-28 melanoma = tested on: SK-MEL-28 melanoma
# SK-MEL-2 melanoma = tested on: SK-MEL-2 melanoma
# EKVX NSCLC = tested on: EKVX NSCLC
# SN12C renal = tested on: SN12C renal
# UO-31 renal = tested on: UO-31 renal
# TK-10 renal = tested on: TK-10 renal
# ACHN renal = tested on: ACHN renal
# CAKI-1 renal = tested on: CAKI-1 renal
# A498 renal = tested on: A498 renal
# CCRF-CEM leukemia = tested on: CCRF-CEM leukemia
# MOLT-4 leukemia = tested on: MOLT-4 leukemia
Compound,growth (HCT-15 colon) [%],growth (HT29 colon) [%],growth (SNB-75 CNS),growth (SNB-19 CNS) [%],growth (U251 CNS),growth (PC-3 prostate) [%],growth (SK-MEL-5 melanoma),growth (UACC-62 melanoma),growth (LOX IMVI melanoma),growth (SK-MEL-28 melanoma),growth (SK-MEL-2 melanoma),growth (EKVX NSCLC) [%],growth (SN12C renal) [%],growth (UO-31 renal),growth (TK-10 renal) [%],growth (ACHN renal),growth (CAKI-1 renal) [%],growth (A498 renal),growth (CCRF-CEM leukemia),growth (MOLT-4 leukemia) [%]
CCCN(CCSSCCNc1nc(N(C)O)nc(N(C)O)n1)c1nc(N(C)O)nc(N(C)O)n1,69.3,78.4,73.8%,44.7,32.8%,67.9,80.9%,81.3%,70.7%,67.1%,69.8%,54.3,69.7,52.3%,71,45.3%,31.9,64.4%,9.07% (active),47.3
Cc1cc(Cl)nc(N2CCN(CCNc3ccnc4cc(Cl)ccc34)CC2)n1,22.4,10.5,87.5%,79.9,55.3%,43.1,-45.2% (active),29.7%,-14.6% (active),47.7%,61.1%,44.8,71.2,32.4%,48.2,58.2%,44.6,42.4%,63.1%,32.6
CSc1ccc(N2C(=N)C(=S)N(c3ccc(C)cc3)C2=O)cc1,85.9,107,89.9%,101,91%,74,101%,92.8%,87.4%,106%,118%,93.9,94,75.5%,109,88.2%,82.7,104%,80.6%,89.8
O=C(NCCN1CCOCC1)OCc1ccc2c(Cl)cc(Cl)c(O)c2n1,19.5,108,71.2%,59,44.6%,60,53.8%,59.7%,51%,71.6%,78.1%,89.6,64.4,25.5%,96.4,37.3%,47.1,106%,48.3%,57.9
Nc1ncccc1O,18.7,26.6,121%,101,81.4%,133,101%,89.3%,75.2%,106%,17.3%,120,96.7,92.5%,108,5.59% (active),56.6,99.7%,84.6%,65
Cc1ccc(NC(=O)c2cc3ccccc3cc2O)c(C)c1,77.4,104,96.8%,105,97.5%,35.9,49.4%,66.1%,88%,81.9%,91.8%,79.6,89.7,69.2%,93.8,91.7%,66.5,68.4%,67.8%,104
O=Nc1ccc(NC(=O)Nc2ccc([N+](=O)[O-])cc2)cc1,83.2,100,96.4%,107,92.5%,72.2,86.7%,76.9%,88.8%,108%,116%,96,94.9,85.8%,99.7,94.7%,97.1,84%,68.4%,88.6
CCCCO[C@@H]1C=C2[C@H]3CC(C)(C)C(=O)C[C@]3(C(=O)O[C@@H]3O[C@H](CO[C@@H]4O[C@H](CO)[C@@H](OC5OC(C)C(O)C(O)C5O)[C@H](O)[C@H]4O)[C@@H](O)[C@H](O)[C@H]3O)CC[C@@]2(C)[C@]2(C)CC[C@H]3C(C)(C)C(=O)CC[C@]3(C)[C@@H]12 (stereo not given in full),54.5,43.2,31.3%,88,56.4%,85.2,63.9%,81.4%,76.9%,41.5%,64.3%,87.1,81.2,19.4%,61.6,22.9%,50.8,93.9%,43.3%,51.5
C=CC(CC(c1ccccc1)(c1ccccc1)c1ccccc1)N(CC)CC (stereo not given),41.4,16.2,68.1%,98.3,62%,44.9,13.5%,44.2%,71.6%,61.6%,93.7%,75.7,71.4,43.2%,73.6,85.8%,65.6,66.3%,53.5%,56.2
COC1C(O)CC(OC2CC(OC3CC(O[C@@H]4C(=O)c5c(cc6cc(OC7CC(OC8CC(O)C(O)C(C)O8)C(O)C(C)O7)c(C)c(O)c6c5O)CC4[C@H](OC)C(=O)O)OC(C)C3O)OC(C)C2O)OC1C (stereo not given in full),48.6,20.3,-22.7% (active),21.4,0.444% (active),21.8,-45.9% (active),-0.0213% (active),-12.7% (active),3.33% (active),-34.2% (active),40.4,20.7,1.52% (active),34.1,2.86% (active),18.1,-15.2% (active),46.1%,27.2
CC1(C)CC(=O)C2=C(C1)C(c1ccc(Cl)cc1)n1ncc(C#N)c1N2 (stereo not given),105,106,75.6%,96.5,97.8%,90.4,95.4%,89.8%,107%,112%,103%,92.8,90.9,85.5%,107,93.2%,90.3,103%,98.4%,98.1
O=C(c1c[nH]c2ccccc12)c1n[nH]c(=S)n1-c1ccc([N+](=O)[O-])cc1,64.7,98.6,95.4%,116,105%,83.9,88.3%,93.1%,100%,107%,86.4%,94.6,92.8,75.2%,117,96.1%,85.4,87.9%,85.1%,86
CC1(C)CC[C@]2(CO)CC[C@]3(C)[C@](O)([C@H](O)C[C@@H]4[C@@]5(C)CCCNC(C)(C)[C@@H]5CC[C@]43C)[C@@H]2C1,88.5,20.6,88.7%,103,79.6%,75.9,96.8%,103%,87.8%,100%,106%,107,90,73%,103,108%,97.5,83.6%,74.6%,46
O=c1cc(CP(=O)(O)O)c2cc(O)c(-c3ccccc3)cc2o1,101,108,83.8%,96.8,100%,98.6,98.1%,97.8%,99.5%,104%,107%,89,98.2,88.2%,106,98.4%,93,109%,93.6%,99.2
CC(O)Cc1c[nH]c(=O)[nH]c1=O (stereo not given),97.8,114,120%,108,95.9%,126,109%,106%,96.5%,122%,115%,106,110,100%,123,97.9%,99.6,87.8%,122%,101
